Bioassay records from PubChem BioAssay.
Anesthetic bind: qHTS Assay for Identification of Novel General Anesthetics | apoferritin/1-aminoanthracene competitive binding, fluorescence | Potency, µM (doses to about 77.5 µM), for inactives: at the highest dose activity change, negative = displacement, hits mostly inhibitors | 0.074% of 350,000 active; also: potency is read from the fitted curve at half-maximal effect; % is scaled to controls: 0 for no effect and ±100 for the full control effect; nearly all actives have a fitted effect of over 20% in size
Target sequence (P02791 2-175 limits assumed): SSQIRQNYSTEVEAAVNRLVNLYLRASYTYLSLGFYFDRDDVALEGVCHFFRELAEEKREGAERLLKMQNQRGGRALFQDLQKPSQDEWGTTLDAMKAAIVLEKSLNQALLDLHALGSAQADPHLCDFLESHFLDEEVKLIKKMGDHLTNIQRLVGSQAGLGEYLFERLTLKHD
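10 uM apoferritin + 50% sat. 1-AMA, PBS; cpd 10 min RT; Ex380/Em535 endpoint; normalized to free probe vs complex; 4-param Hill fit; propofol titration as pos. ctrl.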
PTAP TSG101 blk: qHTS Assay for Iinhibitors of HIV-1 Budding by Blocking the Interaction of PTAP/TSG101; AID 493005, 2010; 340,000 tested, under 10 active; Potency, µM (doses to about 115 µM), without a hit: at the highest dose activity change, negative = inhibition, most hits filed as inhibitors; Fluorescence polarization, FITC-PTAP peptide / Tsg101 binding; Tumor susceptibility gene 101 protein (Homo sapiens), Q99816; active = well fitted inhibition curve with a large enough effect in the main read-out, with a control signal flat, not every such curve was filed as active; inconclusive = small, poorly fitted or top-dose-only effect, or effect the other way, or a change in a side signal; inactive = no such curve, though single readings can be large or run the other way; also: potency is read from the fitted curve at half-maximal effect; % of control where 0% means no effect
Target sequence (Q99816 whole entry, looked up): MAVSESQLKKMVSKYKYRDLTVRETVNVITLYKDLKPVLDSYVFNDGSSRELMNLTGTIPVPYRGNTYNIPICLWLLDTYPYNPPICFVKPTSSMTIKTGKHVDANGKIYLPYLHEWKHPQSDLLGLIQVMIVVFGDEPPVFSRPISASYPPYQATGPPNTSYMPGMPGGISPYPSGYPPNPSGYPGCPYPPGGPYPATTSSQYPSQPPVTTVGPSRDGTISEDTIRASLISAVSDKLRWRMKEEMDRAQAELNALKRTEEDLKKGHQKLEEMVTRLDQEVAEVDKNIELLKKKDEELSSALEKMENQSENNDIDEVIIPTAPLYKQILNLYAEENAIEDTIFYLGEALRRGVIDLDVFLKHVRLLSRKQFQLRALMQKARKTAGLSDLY
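Steps: Tsg101 binding domain dispensed (10 uM final), compounds pinned in DMSO, FITC-labeled PTAP-motif peptide added (50 nM final); after 20 min binding at room temperature, polarization measured.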
BRCA1 expr up: qHTS Assay to Identify Small Molecule Activators of BRCA1 Expression. 1.1% of 380,000 active. Potency, µM (doses to about 46.1 µM), inactives show at the top dose activation, actives largely listed as activators. MCF7-BRCA1-FFLuc reporter, luminescence, 48 h; response scale: scaled: vehicle 0%, 10 µM genistein 100%; also: potency is read from the fitted curve at half-maximal effect; nearly all actives have a fitted effect of over 80% in size
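Activators of BRCA1 expression were detected as increased firefly luciferase luminescence in engineered MCF7 cells after 48 h compound incubation. Signals were scaled to genistein 10 microM as full activation.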
TSHR antagonist: Antagonists of the Thyroid Stimulating Hormone Receptor: HTS campaign; Thyrotropin receptor (Homo sapiens), P16473; TSHR-expressing cells, TSH-stimulated cAMP HTRF, 2 h; hits give low values; activity change, negative = inhibition, % at 11.5 µM; 0.2% of 330,000 active; AID 504810, 2011;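 active = activity change below a set negative limit, meaning inhibition stronger than a set level, cut at about -70% in these data; inconclusive = activity change between two set negative limits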; also: % is scaled to controls: 0 for no effect and ±100 for the full control effect
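Antagonism was scored as loss of TSH-driven cAMP in TSHR cells, stimulated with 4nM TSH (EC80) for 2 hours at 37 deg C and detected by homogeneous HTRF competition immunoassay.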
S-ASM inh: Inhibitors of Secretory Acid Sphingomyelinase (S-ASM): qHTS. Sphingomyelin phosphodiesterase (Homo sapiens), P17405. placental ASM, HMU-PC fluorogenic substrate, 60 min. Potency, µM (highest dose often 57.5 µM), for the others: top-dose activity change, negative = inhibition, usual class: inhibitors. 0.006% of 340,000 active; also: potency is read from the fitted curve at half-maximal effect
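Steps: dispense placental human ASM, pin compound, wait 10 min at room temperature, add HMU-PC0 substrate at 9 uM final, incubate 60 min at 37 °C, add stop solution raising pH to 10, read fluorescence.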
* hit, by the source's call; ? = inconclusive; . = no result shown; ! = not active in a repeat; [ ] = remark or other dose. In the library only some 1.2% were active in any assay of this set; here they are far more common. Unless noted, calls follow the shape of the dose curve; as a rule, active = well fitted curve in the direction sought with a large enough effect; inconclusive = small, poorly fitted or top-dose-only effect, or another doubt; inactive = no such curve, though single readings can be large; an effect the other way counts as inactive or inconclusive.

SMILES | Anesthetic bind | PTAP TSG101 blk | BRCA1 expr up | TSHR antagonist | S-ASM inh
COCc1cc(C)nc(SCC(=O)Nc2ccc(C)c(C)c2)c1C#N | 80% | 1% | 4µM* | -10 | 4%
CCC[C@H]1C[C@H](C(=O)NC(C(C)Cl)C2O[C@@H](SC)C(OP(=O)(O)O)[C@@H](O)[C@@H]2O)N(C)C1 (stereo not given in full) | 5% | . | . | . | .
CCN(C(=O)CSc1nnc(Nc2ccccc2)s1)C1CCS(=O)(=O)C1 (stereo not given) | 2% | -1% | 23% | 2 | -1%
COc1ccc(-c2nc(SC)n(C(=O)c3ccco3)n2)cc1 | 6% | 0% | 11µM* | 20 | -1%
O=C(Nc1ccc(Br)cn1)c1cnn2c1NC(=C1CC1)C=C2C(F)F | . | . | -2% | . | .
CC(=O)Nc1cccc(NC(=O)c2cc3ccccc3o2)c1 | -11% | -3% | 8.9µM* | -9 | 1%
O=C(/C=C/c1ccc(I)cc1)c1ccc(B(O)O)cc1 | 4% | . | . | . | .
O=C(Cn1nc(-c2ccc(Cl)cc2)ccc1=O)NCCc1ccccc1 | 7.9µM* | . | -4% | . | .
O=C(C[n+]1ccccc1Cl)c1ccccc1 | . | . | 0% | . | .
CC(=O)c1ccc(NC(=O)c2cccc(NC(=O)c3ccccc3)c2)cc1 | -20% | 0% | 46% | 3 | -3%
CCCCCOc1ccc(CSC(=N)N)cc1[N+](=O)[O-] | 8.9µM* | -1% | -38% | 9 | -8%
Cc1ccc(NC(=O)CCCSc2nc3ccccc3[nH]2)cc1 | -5% | -3% | -6% | 3 | 0%
Cc1occc1-c1nnc(SCC(=O)N(C)c2ccccc2)o1 | . | 1% | 11% | -13 | 1%
COc1ccc(S(=O)(=O)N2CCOC23CCN(C(=O)c2ccc(Cl)cc2Cl)CC3)cc1 | -10% | -5% | -29% | -115* | -2%
CCn1c(=O)c([N+](=O)[O-])c(Cl)c2ccccc21 | -5% | 1% | -69% | -79* | -4%
Cc1cc2c(c(=O)o1)[C@@H](O)[C@H]1O[C@@H]1C2=O | -5%[15.3 µM] | . | . | . | .
CCCC(=O)N(CCN1CCOCC1)c1nc2cc(C)c(C)cc2s1 | -5% | 1% | 4µM* | 21 | 1%
O=C(Nc1ccc2c(c1)OCO2)Nc1ccccn1 | -9% | 2% | 2.5µM* | 2 | 5%
CCOc1ccccc1NC(=O)c1nc(S(=O)(=O)Cc2cccc(C)c2)ncc1Cl | -9% | -6% | -78% | -83* | -11%
COc1ccc2nc(NC(=O)CSc3ccccc3)sc2c1 | -4% | 1% | 10µM* | 5 | -14%
CCC[C@H](NC(=O)[C@H](CC(C)C)N(C)C(=O)CNC(=O)[C@@H](NC(=O)[C@H](Cc1ccccc1)NC(=O)[C@H](CCCCN)NC(=O)[C@@H](N)CC(=O)O)C(C)C)C(N)=O | 2% | . | . | . | .
COc1ccc(/C=C(/C#N)c2nc(-c3cc4ccccc4oc3=O)cs2)cc1 | 2% | . | . | . | .
O=C(CSc1nnc(-c2cccc(Cl)c2)o1)Nc1ccc2c(c1)OCCO2 | -1% | -5% | 7.9µM* | -1 | -8%
O=C(CNC(=O)c1ccc2c(c1)OCCO2)N/N=C/c1cccc(Br)c1 | 5.6µM* | -2% | -17% | 30 | -7%
CC(C)(C)OC(=O)N/N=C\C=C\c1ccc2c(c1)OCO2 | -9% | -2% | 7.9µM* | -6 | -1%
SMILES | Anesthetic bind | PTAP TSG101 blk | BRCA1 expr up | TSHR antagonist | S-ASM inh
COc1ccc(C2Nc3ccccc3C(=O)N2Cc2ccco2)cc1COc1c(C)cccc1C (stereo not given) | . | . | -69% | . | .
O=C(COc1ccccc1)Nc1ccc(Cl)cn1 | -5% | -2% | 2% | -1 | 3%
CC(CN1CCCCC1)OC(=O)c1ccc2c(c1)OCCO2 (stereo not given) | -3% | 4% | 31% | 1 | -10%
O=C(NCCO)N1c2ccccc2Sc2ccccc21 | 1% | 0% | 14% | 0 | 1%
O=C(Nc1nccs1)c1ccc(Br)s1 | -1% | -5% | 10µM* | -1 | 1%
CCNC(=S)Nc1ccc2ncoc2c1 | -5% | -2% | 10% | -2 | 5%
Cc1nnc(SCc2ccc3c(c2)OCO3)s1 | ? | -2% | 8.9µM* | -23 | 1%
Cc1ccc2nc(-c3cccnc3)oc2c1 | -12% | -9% | 3.2µM*! | 1 | 2%
CCC1Sc2ccc(S(=O)(=O)CCC(=O)NCc3ccc(C)o3)cc2NC1=O (stereo not given) | -14% | -4% | -11% | 2 | 1%
CCCC1CCC(c2ccc(OCC)cc2)=CC1=O (stereo not given) | ? | -6% | 8.9µM* | -17 | 4%
CS(=O)(=O)c1ccc(C(=O)OCC(=O)N2CCCC2)cc1[N+](=O)[O-] | . | . | -45% | . | .
COc1ccc(-c2coc3cc(O)ccc3c2=O)cc1O | -5% | 0% | 13µM* | -6 | -2%
Cc1cc(=O)oc2ccc(OCc3ccccc3)cc12 | -5% | -9% | -25% | -118* | -9%
CC(C)CO/N=C1/C[C@@H](O)[C@@H](O)[C@@H]2[C@@H]3C(=O)N(Cc4ccc5c(c4)OCO5)C(=O)[C@H]3CC[C@H]12 | -7%[15.3 µM] | . | . | . | .
O=C(CNC(=O)c1ccc([N+](=O)[O-])cc1)c1ccccc1 | -9% | -5% | 6.3µM* | 0 | -1%
CC[C@H](C)[C@H](NC(=O)[C@H](Cc1ccc(O)cc1)NC(=O)[C@H](Cc1cnc[nH]1)NC(=O)[C@H](CCCNC(=N)N)NC(=O)[C@H](CC(C)C)NC(=O)[C@H](C)NC(=O)[C@H](CO)NC(=O)[C@H](Cc1ccc(O)cc1)NC(=O)[C@H](Cc1ccc(O)cc1)NC(=O)[C@H](CCCNC(=N)N)NC(=O)[C@H](C)NC(=O)[C@H](CCSC)NC(=O)[C@H](CC(=O)O)NC(=O)[C@H](CCC(=O)O)NC(=O)[C@H](C)NC(=O)[C@@H]1CCCN1C(=O)[C@H](C)NC(=O)[C@H](CC(=O)O)NC(=O)[C@H](CCC(=O)O)NC(=O)CNC(=O)[C@@H]1CCCN1C(=O)[C@H](CC(N)=O)NC(=O)[C@H](CC(=O)O)NC(=O)[C@@H]1CCCN1C(=O)[C@H](CCCCN)NC(=O)[C@H](CO)NC(=O)[C@@H]1CCCN1C(=O)[C@@H](N)Cc1ccc(O)cc1)C(=O)N[C@@H](CC(N)=O)C(=O)N[C@@H](CC(C)C)C(=O)N[C@@H](CC(C)C)C(=O)N[C@H](C(=O)N[C@@H](CCCNC(=N)N)C(=O)N1CCC[C@H]1C(=O)N[C@@H](CCCNC(=N)N)C(=O)N[C@@H](Cc1ccc(O)cc1)C(N)=O)[C@@H](C)O | -21% | . | . | . | .
Cc1ccc(Nc2nc(N)nc(CSc3ncccn3)n2)cc1 | -17% | -6% | 2.2µM* | -4 | -2%
CC(C)c1cc(C(C)C)c(S(=O)(=O)Nc2cccc3cccnc23)c(C(C)C)c1 | 25% | . | . | . | .
Cc1cc(Br)ccc1OCc1nnc(-c2ccccc2)o1 | . | 2% | 13µM* | . | -3%
CCN(CC)c1ccc(/C=N/N2CCOCC2)c(O)c1 | -6% | -2% | 6.3µM* | 1 | 4%
CNc1nnc(-c2cc3cc(Cl)ccc3oc2=O)s1 | 46% | -2% | 10µM* | 1 | 9%
CC(/C=C/c1ccccc1F)=N\NC(=O)c1ccc(Cl)cc1 | -9% | -9% | 3% | 20 | 3%
CN(C)/N=C/c1ccc(OS(=O)(=O)c2ccccc2)cc1 | -6% | -1% | 10µM* | -5 | -3%
c1ccc(-c2cnnc(N3CCCCC3)n2)cc1 | ? | -1% | 7.9µM* | -8 | -5%
CCOC(=O)c1c(S(=O)(=O)NCC(=O)Nc2cccc(C)c2C)c(C)n(C)c1C | -2% | -5% | -7% | -112* | 4%
CCOC(=O)C(CC)Sc1ccc2nnc(-c3ccc(F)cc3)n2n1 (stereo not given) | . | . | 12% | . | .
